High-throughput results from PubChem.
Only some compounds are listed: those with a hit (about 4.6% of all), similar ones and a draw of the others.
Vaccinia mCherry – vaccinia inhibition (mCherry reporter); Vaccinia virus mCherry reporter infection, fluorescence; Potency, µM (titrated, usually from 36.5 µM), actives largely listed as inhibitors; actives 0.63% (n = 310,000); AID 720579; calls by dose curve; tested in A549 cells; also: nearly all actives have a fitted effect of over 35% in size
Vaccinia Venus – vaccinia inhibition (Venus reporter) | Vaccinia virus Venus reporter expression, fluorescence | Potency, µM (doses to about 36.5 µM), usual class: inhibitors | actives 0.46% (n = 330,000) | AID 720580; calls by dose curve; tested in A549 cells; also: nearly all actives have a fitted effect of over 30% in size
LASV entry inh – blocks Lassa virus binding to or entry into cells; Lassa virus pseudotype entry inhibition, cell reporter; actives 1.2% (n = 300,000); AID 540256; Potency, µM (series often up to 37.9 µM), usual class: inhibitors; calls by dose curve; tested in HEK293 cells; also: nearly all actives have a fitted effect of over 50% in size
Marburg entry inh – blocks Marburg virus binding to or entry into cells; Marburg virus pseudotyped entry inhibition, cell reporter; Potency, µM (titrated, usually from 37.8 µM), actives largely listed as inhibitors; actives 1.8% (n = 300,000); AID 540276; calls by dose curve; tested in HEK293 cells
HCV inh – blocks hepatitis C virus; AID 651820; Huh7.5.1 HCVcc-Cre infection, luciferase reporter, 44 h; Potency, µM (highest dose often 41.8 µM), hits mostly inhibitors; actives 3.4% (n = 340,000); active = well fitted inhibition curve with a large enough effect; inconclusive = small, poorly fitted or top-dose-only effect, or another doubt; inactive = no such curve, though single readings can be large or run the other way
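1,000 cells/well; 4 h culture; + compound; + HCVcc-Cre (~0.5 moi); 44 h; luciferase substrate, RT 15 min; read 15 sec.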
Numbers stand for hits; i = inactive; ? = inconclusive; nt = no result given; [ ] = remark or other dose.

SMILES	Vaccinia mCherry	Vaccinia Venus	LASV entry inh	Marburg entry inh	HCV inh
O=C(CN1CCN(c2cccc(C(F)(F)F)c2)CC1)Nc1ccc2c(c1)OCCCO2	i	i	nt	nt	nt
CN(c1ccccc1)S(=O)(=O)c1cccc(NC(=O)C2CC(=O)N(Cc3ccccc3)C2)c1 (stereo unspecified)	nt	nt	nt	nt	13µM
COc1ccc(CCNC(=O)CCN2C(=O)COc3ccc(C)cc32)cc1OC	nt	nt	?	i	2.8µM
O=C(CCC1N=C2c3ccccc3N=C(SCC(=O)Nc3ccc(F)cc3)N2C1=O)NCc1cccs1 (stereo unspecified)	i	i	i	nt	nt
O=C(CN1CCN(c2ccc(O)cc2)CC1)Nc1cc(S(=O)(=O)N2CCCCC2)ccc1Cl	i	i	i	i	10µM
Cc1ccc(NC(=O)Nc2nnc(-c3ccccc3)o2)cc1	i	i	i	i	i
Cc1ccc2nc(COc3ccccc3NC(=O)COc3ccccc3Cl)cc(=O)n2c1	i	i	i	nt	nt
CN(Cc1ccc(OC(F)F)cc1)C(=O)c1cccc(S(=O)(=O)N2CCN(Cc3ccccc3)CC2)c1	i	i	?	?	5.6µM
COc1cccc(CN(C)C(=O)c2cccc(S(=O)(=O)N3CCN(c4ccc(F)cc4)CC3)c2)c1OC	?	i	?	2µM	?
COc1cccc(CNC(=O)c2cccc(S(=O)(=O)N3CCN(c4ccc(F)cc4)CC3)c2)c1	i	i	?	i	?
C/C(=N\NC(=O)c1cccc2ccccc12)c1cccs1	nt	nt	nt	nt	i
O=C1CCCCN1CCC(=O)N1CCOc2ccc(C(O)C3CCCCC3)cc2C1 (stereo unspecified)	i	i	nt	nt	nt
COc1cc(CN2CCC3(CC2)c2ccccc2[C@@H](NC(=O)c2ccccc2OC)[C@@H]3O)ccc1F	i	i	nt	nt	nt
c1ccc(-c2cc3c(N4CCCCC4)ncnc3s2)cc1	i	i	i	i	?
CC(=O)Nc1ccc(NC(=O)CSc2nc3ccccc3nc2N2CCOCC2)cc1	i	i	?	i	nt
CC(C)C(=O)NC(c1cccc([N+](=O)[O-])c1)c1ccc2cccnc2c1O (stereo unspecified)	?	4.47µM	7.08µM	?	3.98µM
COc1ccc(S(=O)(=O)N2CCCCCC2)cc1NC(=O)c1ccccc1	i	i	i	?	i
O=C(C1CCN(S(=O)(=O)c2cccc3nonc23)CC1)N1CCN(c2cccc(Cl)c2)CC1	i	i	?	nt	nt
CCSc1cc(C)nc2c(-c3ccccc3)cnn12	nt	nt	nt	nt	10µM
Cc1ccc(CNC(=O)C2CCN(C(=O)c3ccc(-n4ccc5ccccc54)s3)CC2)cc1	i	i	i	nt	nt
COC(=O)/C(C#N)=C1\SC=C(C)N1c1ccccc1	nt	nt	nt	i	nt
Cc1ccc(CN(C)C(=O)c2cccc(S(=O)(=O)N3CCN(Cc4ccccc4)CC3)c2)o1	i	i	?	?	i
O=C(CCNS(=O)(=O)c1ccc2c(c1)CCN2C(=O)C1CC1)N1CCN(c2ccccc2F)CC1	i	i	i	nt	nt
COc1ccc(C(=O)Nc2ccc(C(=O)O)cc2NC(=O)c2ccc(OC)cc2)cc1	nt	nt	nt	nt	i
C/C(=N\NC(=O)c1cc(-c2cccs2)nc2ccccc12)c1ccccn1	nt	nt	6.5µM	4.6µM	0.56µM
SMILES	Vaccinia mCherry	Vaccinia Venus	LASV entry inh	Marburg entry inh	HCV inh
COc1cc(-c2coc3c(C(=O)NCc4ccc(N(C)C)cc4)cccc23)ccc1O	i	i	nt	nt	nt
Nc1c[n+](N2CCOCC2)no1	nt	nt	nt	i	nt
CCOC(=O)c1cnc(SC)nc1Oc1cccc(NS(=O)(=O)c2ccc(F)cc2)c1	nt	nt	?	i	?
COCCNC(=O)CCCn1c(SCC(=O)Nc2ccc(F)cc2)nc2c(sc3ccccc32)c1=O	i	i	i	?	nt
Cc1sc2ncnc(NCC3CCCO3)c2c1C (stereo unspecified)	i[1.46 µM]	i	i	i	13µM
O=C(CCc1nc(-c2ccccc2Cl)no1)Nc1cccnc1	i	i	nt	i	13µM
O=C(/C=C/c1ccc([N+](=O)[O-])s1)N1CCCCC1	?	14µM	?	8.9µM	?
O=C(N/N=C/c1ccc(O)c(O)c1)c1ccc(CSc2cccc3cccnc23)cc1	i	i	i	i	15.8µM
Cc1ccc(CSc2nc3cccnc3n2Cc2ccc(C(=O)NC3CCCCC3)cc2)cc1	?	11µM	i	nt	nt
COc1ccc(NC(=O)CN(C)C(=O)c2cccc(S(=O)(=O)N3CCN(c4ccc(F)cc4)CC3)c2)cc1	nt	nt	nt	i	13µM
CC/C(CC(c1ccccc1)c1c(O)c2ccccc2oc1=O)=N\NC(N)=S (stereo unspecified)	14µM	?	i	?	i
CCn1c(SCc2nc(-c3ccccc3)no2)nnc1-c1cccs1	nt	nt	i	i	i
